Potency and activity change, negative = cytotoxicity data for 26 molecules are collected here from PubChem BioAssay (NCATS).

Holding throughout (assay): Primary qHTS to identify gynecologic anti-cancer compounds using libraries of approved drugs and bioactive compounds (AID 1345084); further: nearly all actives have a fitted effect of over 55% in size
Conditions in all cases: Gynecologic cancer cell panel viability, ATPlite luminescence, 48 h; series mostly up to 57.5 µM
(In qHTS, concentration-response curves come from the screen itself.)

One assay concerns OV90. The essentials:
(§1)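 Five-concentration response, 48 h; readout is ATP-driven luciferase luminescence.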

A further assay relates to PA-1. The method, boiled down:
as §1

In the next assay the test system is Tov-21-G. The method, boiled down:
as §1

In another assay the test system is Tov112D. The essentials:
as §1

The next assay deals with SKOV3. The method, boiled down: as §1

Records with an inconclusive call do not appear. Unmarked numbers belong to inactive results. Activity calls are given as the source filed them. The call rests on the fitted dose curve; in most records, active means well fitted cell-killing curve with a large enough effect; inconclusive means small, poorly fitted or top-dose-only effect, or effect the other way; inactive means flat fitted curve, though single readings scatter.
On the % scale 0 is the no-effect control and ±100 the full control effect; potency means the concentration at half of the fitted maximal effect.

Turning to `C/C(=C\CCC(C)C1=CCC2(C)OC3=C(CC12)C(=O)C(O)CC3)CO` (stereo unspecified), the Potency entry with OV90, with PA-1, in the assay on Tov-21-G and in the assay with Tov112D was “inactive” each time.

As to `COc1cc(C[C@H]2C(=O)OC[C@@H]2Cc2ccc(OC)c(OC)c2)ccc1O`, the Potency entry in the assay on OV90, in the assay with PA-1, in the assay on Tov-21-G and with Tov112D was “inactive” throughout.

Turning to `CNc1ccc([N+](=O)[O-])c(Nc2ccc3[nH]ncc3c2)n1`, the Potency entry with OV90 and in the assay on SKOV3 was “inactive” each time.

For `C=C[C@@]1(C)CCC2C(=CCC3[C@]2(C)CCC[C@@]3(C)C(=O)O)C1` (stereo partly specified), the Potency result in the assay with OV90, in the assay on SKOV3 and with Tov-21-G was “inactive” in each case.

As for `O=c1nc(-c2ccccn2)sc2ccccc12`, the Potency result with OV90, in the assay with PA-1 and with Tov112D was “inactive” in each case.

`C[C@H](Oc1cc(-n2cnc3ccc(CN4CCN(C)CC4)cc32)sc1C(N)=O)c1ccccc1C(F)(F)F`: in the assay on OV90, the Potency entry is “inactive”. In addition, the Potency in the assay on PA-1 is 11.2 µM (active); in the assay with Tov112D, 7.94 µM (active).

As to `CCCCC1CCC(c2nc(-c3ccncc3)no2)CC1` (stereo unspecified), the Potency entry in the assay with OV90, in the assay with PA-1, with Tov-21-G and in the assay with Tov112D was “inactive” throughout.

Consider `Cn1cc(-c2ccc3c(c2)CCN3C(=O)Cc2cccc(C(F)(F)F)c2)c2c(N)ncnc21`, for which the Potency entry in the assay with OV90, in the assay on PA-1 and with Tov112D was “inactive” in each case.

Take `O=C(Nc1nc2cc(C(F)(F)F)cc(NC3CC3)n2n1)c1cccnc1`: the Potency result in the assay with OV90 was “inactive”. In addition, the Potency in the assay on PA-1 was 7.08 µM (active); in the assay on Tov112D, 7.94 µM (active).

For the molecule `CN1CCN(c2ccc(OC(F)(F)F)c(Nc3ncc4c(n3)-c3c(c(C(N)=O)nn3CCO)CC4)c2)CC1`, the Potency result in the assay with OV90 was “inactive”. In addition, the Potency in the assay on PA-1 was 0.282 µM (active); in the assay with Tov112D it was 0.316 µM (active).

For `COc1ccccc1S(=O)(=O)Nc1ccc2c(c1)CN(C)C(=O)N2`, the Potency result in the assay with OV90, with PA-1 and in the assay on Tov112D was “inactive” throughout.

Take `COc1ccc(CCCN2CCC(COC(c3ccccc3)c3ccccc3)CC2)cc1`: the Potency result in the assay with OV90, in the assay on PA-1 and with Tov112D was “inactive” throughout.

For `COC1C(O)C(OC2CCC3(C)C(CCC45CCC6C7(COC(=O)C7)OC4(O)C6(C)CCC35)C2)OC(C)C1OC1OC(CO)C(OC2OC(CO)C(O)C(O)C2O)C(O)C1O` (stereo unspecified), the results for the activity change, negative = cytotoxicity with OV90 and in the assay with SKOV3 were -0.158% [at 11.6 µM] and -3.24% [at 11.6 µM], respectively.

For the molecule `Cn1cc(-c2ccc(S(=O)(=O)n3ccc(/C=C/C(=O)Nc4ccccc4N)c3)cc2)cn1`, the Potency with OV90 was 15.8 µM (active); in the assay with PA-1, 7.08 µM (active); in the assay on Tov112D it was 4.47 µM (active).

Consider `CCn1c(=O)c(-c2ccc(Cl)cc2Cl)cc2cnc(Nc3ccc(N4CCNCC4)c(F)c3)nc21`, for which the Potency entry in the assay with OV90, with PA-1 and in the assay on Tov112D was “inactive” throughout.

For the molecule `C=C1C(=O)O[C@@H]2C[C@]3(C)[C@@H](CCC(C)O)[C@@H]3C[C@H]12` (stereo partly specified), the Potency result in the assay on OV90, in the assay with PA-1 and in the assay on Tov112D was “inactive” in each case.

Regarding `C=C[C@@]12COC(=O)C(=C)[C@@H]1[C@@H](O)[C@H](C(=C)C(=O)OC)[C@@H](O)C2`, the Potency entry with OV90 and with SKOV3 was “inactive” throughout.

In the case of `CC(C)(O)C1Cc2c(ccc(C(=O)CCc3ccccc3)c2O)O1` (stereo unspecified), the Potency was 11.2 µM (active) with OV90, 12.6 µM (active) in the assay on PA-1, 12.6 µM (active) in the assay with Tov-21-G and 10 µM (active) in the assay with Tov112D.

For `Cn1cc(-c2cnn3c(N)c(Br)c(C4CCCNC4)nc23)cn1` (stereo unspecified), the Potency result with OV90 and with Tov112D was “inactive” in each case. For the same molecule, the Potency with PA-1 was 14.1 µM (active).

For the molecule `CCCn1cc2c(nc(NC(=O)Nc3ccc(OC)cc3)n3nc(-c4ccco4)nc23)n1`, the Potency result with OV90, in the assay with PA-1, with Tov-21-G and with Tov112D was “inactive” each time.

Consider `CNc1nc(Nc2ccc(C(=O)N3CCOCC3)cc2OC)nc2[nH]cc(Cl)c12`, for which the Potency result in the assay on OV90, in the assay with SKOV3, in the assay on Tov-21-G and in the assay with Tov112D was “inactive” in each case.

With `C[C@@H]1O[C@@H](O[C@H]2[C@H](OC(=O)[C@]34CCC(C)(C)C[C@H]3C3=CCC5[C@@]6(C)C[C@H](O)[C@H](O[C@@H]7O[C@H](C(=O)O)[C@@H](O)[C@H](O)[C@H]7O)[C@@](C)(CO)C6[C@H](O)C[C@@]5(C)[C@]3(C)C[C@H]4O)O[C@@H](CO)[C@@H]2O)[C@H](O)[C@H](O)[C@H]1O[C@@H]1OC[C@@H](O)[C@H](O[C@H]2OC[C@](O)(CO)[C@H]2O)[C@H]1O` (stereo partly specified), the activity change, negative = cytotoxicity in the assay with OV90 is -4.96% [at 6.55 µM]; in the assay on SKOV3, -5.43% [at 6.55 µM]; in the assay with Tov-21-G, -13.8% [at 6.55 µM]; in the assay on Tov112D it was -1.13% [at 6.55 µM].

For the molecule `Cc1cc(OCCCS(C)(=O)=O)cc(C)c1-c1cccc(COc2ccc3c(c2)OCC3CC(=O)O)c1` (stereo unspecified), the Potency entry in the assay with OV90, with SKOV3, in the assay with Tov-21-G and in the assay with Tov112D was “inactive” throughout.

Regarding `O=c1[nH]c2ccc(C#CCN3CCC(Cc4ccccc4)CC3)cc2[nH]1`, the Potency result in the assay on OV90, with SKOV3, in the assay on Tov-21-G and with Tov112D was “inactive” each time.

For `CC(C)(O)c1ccn2c(-c3ccc(F)c(-c4ccc(F)cc4C#N)c3)cnc2c1F`, the Potency entry with OV90, in the assay with SKOV3, with Tov-21-G and in the assay with Tov112D was “inactive” in each case.

Consider `O=C(NCc1cccs1)c1cc2nc(-c3ccco3)cc(C(F)(F)Cl)n2n1`, for which the Potency result in the assay on OV90, with SKOV3, with Tov-21-G and in the assay with Tov112D was “inactive” each time.
